Assay outcomes as filed in PubChem BioAssay.
This is a sample that favours compounds with a hit; in the whole collection about 1.6% have one here.
KCNQ2 block: rat KCNQ2 potassium channel inhibitors, primary screen, cell-based, CHO-K1, FluxOR thallium flux, B-score; hit rate 1.1% among 310,000; 20 min; hits give low values; Potassium voltage-gated channel subfamily KQT member 2 (Rattus norvegicus), O88943; B-score at 10 µM;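 active = fluorescence ratio B-score at most minus 3 library SDs, with starting brightness B-score within 2 library SDs, cut at about -5.5 in these data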
KCNQ2 pot: potentiators of rat KCNQ2 potassium channel | Potassium voltage-gated channel subfamily KQT member 2 (Rattus norvegicus), O88943 | hit rate 0.54% among 310,000 | B-score at 10 µM | CHO-K1 KCNQ2, FluxOR thallium flux fluorescence; hits give high values;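 active = fluorescence ratio B-score at least 3 SD of library B-scores, with initial fluorescence B-score within 3 of them, cut at about 5.3 in these data; same plate scores as AID 2156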;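 note: B-score of peak minus minimum over baseline fluorescence ratio after K+ and Tl+ stimulus; positive B-score means potentiation of KCNQ2 with more thallium influx and brighter signal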
Kir21 conf inh: mouse Kir2.1 channel blockers, retest, confirmation, cell-based, FluxOR thallium flux, duplicate; shares compounds with KCNQ2 pot; Kir2.1-expressing cells, FluxOR thallium flux fluorescence; hits give low values; Tl flux remaining, % of negative control (hits give low values), % at 10 µM; hit rate 41% among 2,300;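 active = Primary-screen hit whose thallium flux fell at least 3 control SD below untreated wells in both duplicates, with normal baseline fluorescence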;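 note: 0% = blank wells without stimulus and 100% = stimulated no-compound controls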
Target sequence (P35561 whole entry, looked up): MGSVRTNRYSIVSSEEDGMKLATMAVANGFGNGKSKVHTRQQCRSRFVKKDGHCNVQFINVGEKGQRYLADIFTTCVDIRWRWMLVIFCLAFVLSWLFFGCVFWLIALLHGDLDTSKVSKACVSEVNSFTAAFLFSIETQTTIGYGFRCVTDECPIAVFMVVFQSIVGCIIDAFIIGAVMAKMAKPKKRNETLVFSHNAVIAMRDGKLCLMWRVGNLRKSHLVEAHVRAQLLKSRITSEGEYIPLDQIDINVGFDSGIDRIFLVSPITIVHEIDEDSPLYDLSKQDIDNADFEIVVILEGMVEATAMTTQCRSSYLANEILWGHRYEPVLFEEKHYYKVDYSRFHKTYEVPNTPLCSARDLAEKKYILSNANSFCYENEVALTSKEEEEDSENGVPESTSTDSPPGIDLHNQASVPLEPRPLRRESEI
HEK293 ctr: counter-screen for Kir2.1 inhibitors: effect in parental HEK293 cells; shares compounds with KCNQ2 pot; FluxOR thallium flux fluorescence; 0% = unstimulated blank wells; FluxOR signal as % of negative control (100 = no effect), % at 10 µM; hit rate 19% among 2,300; AID 2105;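 active = dye signal at least 3 control SD above or below untreated wells in both duplicates, raw fluorescence within 3, either direction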;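 note: percent is based on the flux ratio of peak minus minimum fluorescence over baseline F0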
CHO-K1 Tl ctr: nonspecific thallium flux increase in parental CHO-K1, confirmation, counter-screen for KCNQ2 potentiator project, cell-based, FluxOR thallium flux, duplicate; shares compounds with KCNQ2 pot; parental CHO-K1 cells, FluxOR thallium flux fluorescence; zero = vehicle mean+3SD, 100% = vehicle-minus-blank window; activity increase over 3SD of controls, % at 10 µM; hit rate 43% among 1,200; AID 2282, 2010;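 active = signal rise of at least 3 SD above the untreated control mean, in both duplicate wells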;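 note: counter screen of KCNQ2 potentiator hits so any rise reflects channel-independent effects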
KCNQ1 sel pot: human KCNQ1 channel potentiation off-target, confirmation, selectivity assay for KCNQ2 potentiator project, cell-based, CHO, FluxOR thallium flux. shares compounds with KCNQ2 pot. CHO KCNQ1 stable, FluxOR thallium flux fluorescence; beyond 3SD, as % of vehicle-control signal. activation over 3SD threshold, % at 10 µM. hit rate 28% among 1,200. AID 2283, 2010;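 active = fluorescence ratio rise of at least 3 SD of vehicle wells above their mean, in both replicate wells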;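 note: 0% = vehicle mean plus 3 SD and 100% = vehicle minus unstimulated blank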
KCNQ2 pot conf: rat KCNQ2 channel potentiators, confirmation, cell-based, CHO, FluxOR thallium flux, duplicate; potentiation, less the hit threshold, % at 10 µM; shares compounds with KCNQ2 pot; AID 2287, 2010; hit rate 68% among 1,200; CHO-KCNQ2 cells, FluxOR thallium flux fluorescence;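 active = fluorescence ratio rising 3 SD or more over the vehicle control mean in both replicates, plus primary screen hit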;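 note: peak minus minimum thallium fluorescence divided by baseline after K/Tl stimulus; 0% = vehicle mean plus 3 SD and 100% = vehicle minus unstimulated blank difference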
Kir2-1 sel: mouse Kir2.1 channel activation off-target, confirmation, selectivity assay for KCNQ2 potentiator project, cell-based, HEK293, FluxOR thallium flux; hit rate 2% among 1,200; activity over 3SD threshold, % at 10 µM; HEK293 Kir2.1, FluxOR thallium flux fluorescence; shares compounds with KCNQ2 pot;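 active = fluorescence ratio rise of at least 3 SD above the vehicle-control mean, seen in both replicates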;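 note: 0% = vehicle mean plus 3 SD and 100% = vehicle minus no-stimulus blank window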
KCNQ2 W236L MoA: potentiators of retigabine-insensitive KCNQ2 W236L, mechanism study for KCNQ2 potentiator project, cell-based, rat KCNQ2 W236L, CHO, automated patch clamp; current increase over 3SD of negative controls (%), hits give high values, % at 25 µM; automated patch clamp current; hit rate 10% among 940; shares compounds with KCNQ2 pot;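 active = current increase at least 3 SD of the untreated controls above them in both duplicate recordings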
Numbers without * were called inactive; i = inactive; x = not tested or not shown.

SMILES	KCNQ2 block	KCNQ2 pot	Kir21 conf inh	HEK293 ctr	CHO-K1 Tl ctr	KCNQ1 sel pot	KCNQ2 pot conf	Kir2-1 sel	others
N#Cc1ccccc1CSc1nc2ccsc2c(=O)n1Cc1ccccn1	i	x	x	x	x	x	x	x
Cc1ccc(OCC(O)CNCc2ccc(F)cc2)cc1 (centres undefined)	i	0.29	27.0%*	i	x	x	x	x
O=C(CSc1ncnc2c1oc1ccccc12)c1cccs1	i	0.98	x	x	x	x	x	x
Cc1ccsc1C(=O)C1CCCN(Cc2cc(F)ccc2-n2cccn2)C1 (centres undefined)	i	x	x	x	x	x	x	x
CCC(C)[C@H](NC(=O)[C@@H]1Cc2c([nH]c3ccccc23)C2c3ccccc3C(=O)N21)C(=O)N1CCC[C@@H]1C(=O)O (some centres undefined)	i	0.36	x	x	x	x	x	x
CO/N=C(/COc1ccc(F)cc1)c1ccc(OC)cc1	i	x	x	x	x	x	x	x
Cc1nn2c(N3CCN(C)CC3)cc(C(C)(C)C)nc2c1-c1ccccc1	i	x	x	x	x	x	x	x
C/C(=C\C(=O)c1ccccc1)NNC(=O)c1ccc(Cl)cc1	i	17.6*	i	i	-14.0	-14.4	-5.0	-45.3	KCNQ2 W236L MoA=i
O=C(CC1CCC1)Nc1cccc2c([N+](=O)[O-])cccc12	i	9.58*	i	i	-1.2	56.0*	34.7*	-39.1	KCNQ2 W236L MoA=i
O=C(O)c1cnn(-c2nc(-c3cccc(F)c3)cs2)c1C(F)(F)F	i	0.46	x	x	x	x	x	x
O=C(NCCCN1CCCC(O)C1)c1cc(COc2ccc(F)cc2F)on1 (centres undefined)	i	0.33	x	x	x	x	x	x
Cc1ccc(-n2cccc2/C=C2/C(=N)N3C(=NC2=O)SN=C3S(C)(=O)=O)cc1	i	x	x	x	x	x	x	x
CSc1cccc(N2CC(C(=O)N(CC(C)C)c3c(N)n(Cc4ccccc4)c(=O)[nH]c3=O)CC2=O)c1 (centres undefined)	i	x	x	x	x	x	x	x
CCc1ccc(Nc2n[n+](-c3ccccc3)c(/C=C/c3ccccc3)s2)cc1	i	x	73.5%*	i	x	x	x	x
COc1cc(CNCc2ccccc2)cc(Cl)c1OC	i	0.24	x	x	x	x	x	x
CC(NCCC(c1ccccc1)c1ccccc1)c1ccccc1 (centres undefined)	i	0.97	43.5%*	i	x	x	x	x
c1ccc(-c2csc3ncnc(N4CCc5ccccc5C4)c23)cc1	i	x	i	i	x	x	x	x
CC1=NN(c2ccc(Br)cc2)C(=O)/C1=C/c1ccc(-c2ccccc2C(=O)O)o1	i	7.11*	i	i	-12.0	13.6*	19.4*	-32.6	KCNQ2 W236L MoA=i
COc1ccc(NC(=O)c2c(-c3ccccc3)noc2C)c(OC)c1	i	x	x	x	x	x	x	x
COc1cccc(NC(=O)NC(C)C2CC3CCC2C3)c1 (centres undefined)	i	12.2*	i	i	-28.9	-11.7	-0.2	-29.8	KCNQ2 W236L MoA=i
O=C(N/N=C/c1ccc([N+](=O)[O-])o1)c1sc2ccccc2c1Cl	i	5.52*	i	i	7.0*	-23.7	-15.3	-34.8
CCCCCC(=O)Cc1cc(O)cc2c1C(=O)Oc1cc(O)c(C(=O)O)c(CCCCC)c1O2	i	7.51*	i	i	-7.6	42.7*	8.8*	-21.2	KCNQ2 W236L MoA=i
COC(=O)c1cn(NC(=O)CCC2CCCC2)c(=O)c2ccccc12	i	28.1*	i	i	103.7*	-13.8	121.6*	-26.6	KCNQ2 W236L MoA=i
CCCCCC/C(C)=C1/SC(=S)NC1=O	i	21.6*	i	438.5%*	6.0*	-23.1	104.5*	-3.4	KCNQ2 W236L MoA=71.1%*
S=C(Nc1cccc2ccccc12)NC1CCCCC1	i	x	x	x	x	x	x	x
SMILES	KCNQ2 block	KCNQ2 pot	Kir21 conf inh	HEK293 ctr	CHO-K1 Tl ctr	KCNQ1 sel pot	KCNQ2 pot conf	Kir2-1 sel	others
CCOc1cc(S(=O)(=O)NCc2ccc3c(c2)OCO3)c(C)cc1C	i	x	65.0%*	i	x	x	x	x
CC(C)c1nc2sc3c(=O)[nH]c(=S)[nH]c3c2c2c1CCCC2	i	8.97*	i	132.5%*	-18.2	-7.9	-15.8	-30.1
Fc1ccccc1-c1nc(-c2ccc(Cl)cc2)no1	i	x	x	x	x	x	x	x
Cc1ccc(NC(=O)c2cc(C(C)(C)C)nn2Cc2ccccc2)cc1	i	x	x	x	x	x	x	x
Cc1cc(=O)oc2cc(NC(=O)CC3(CC(=O)O)CCCC3)ccc12	i	x	x	x	x	x	x	x
Cc1onc(-c2ccccc2)c1CNC(=O)Nc1ccccc1	i	x	x	x	x	x	x	x
C/C=C(\C)C(=O)OC1c2c(ccc3ccc(=O)oc23)OC(C)(C)C1OC(C)=O (centres undefined)	i	1.29	x	x	x	x	x	x
COc1ccc(-n2nc(C(=O)NCC(=O)Nc3cccc(Cl)c3)c3ccccc3c2=O)cc1OC	i	x	x	x	x	x	x	x
CC(C)(O)P(=O)(O)CCc1ccccc1	i	x	x	x	x	x	x	x
Cc1cc(C)n(-c2nc(SCC(=O)O)c3c4c(sc3n2)COC(C)(C)C4)n1	i	x	x	x	x	x	x	x
Cc1cccc(CC(=O)NCCn2c(C)cc3ccccc32)c1	i	6.89*	i	i	87.3*	-2.7	17.2*	-39.5	KCNQ2 W236L MoA=i
COc1ccc(OC)c(NC(=O)Nc2ccc(O)c3ccccc23)c1	i	x	x	x	x	x	x	x
O=[N+]([O-])c1ccc2nc(NS(=O)(=O)c3ccc(F)cc3)sc2c1	i	0.23	x	x	x	x	x	x
CC(O)CNCCCOc1ccc(Cl)cc1C(C)(C)C (centres undefined)	i	x	32.5%*	i	x	x	x	x
Cc1cc(OCCN2CCC(Cc3ccccc3)CC2)ccc1[N+](=O)[O-]	i	x	x	x	x	x	x	x
O=C1CCCC(O)=C1Sc1ccccc1C(=O)O	i	x	x	x	x	x	x	x
COc1cccc(CN2CCCC(C(=O)c3ccc4c(c3)OCO4)C2)c1O (centres undefined)	i	x	x	x	x	x	x	x
COc1ccc(CCNC(=O)c2cccc(C(=O)NCCc3ccc(OC)cc3)n2)cc1	i	x	x	x	x	x	x	x
